From PubChem BioAssay (Tox21)
Results filed as inconclusive are left out. Values without a mark were called inactive. Active and inactive are the calls of the source. Unless noted, calls come from the whole dose curve.

Assay: p53 small molecule agonists, cell-based qHTS assay with human liver microsomes: qHTS cell viability counter screen (AID 1963579); note: nearly all actives have a fitted effect of over 45% in size
Conditions: p53RE-bla HCT-116 viability, ATP luminescence, 16 h, HLM; series mostly up to 66 µM; activity change, negative = cytotoxicity: at the top concentration
In short: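 HLM-supplemented (0.5 mg/mL final) and NADPH-supplemented (0.5 mg/mL final) p53RE-bla cultures, 4,000 cells per well, were dosed with compounds in DMSO for 16 h at 37 C; luminescent ATP detection (CellTiter-Glo, 30 min, room temperature) quantified surviving cells.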
% is set by controls: 0 for no effect and ±100 for the full control effect.

Compound	activity change, negative = cytotoxicity
CCCC1CCC(=O)O1 (centres undefined)	4.73%
CCN(CC)c1ccc2c(-c3ccc(S(=O)(=O)O)cc3S(=O)(=O)[O-])c3ccc(=[N+](CC)CC)cc-3oc2c1	-11.6%
COc1ccc(/C=C/S(=O)(=O)NC(=O)c2ccc(C)cc2Cl)cc1	-6.43%
N[C@@H](Cc1cc(I)c(O)c(I)c1)C(=O)O	-5.33% [at 30.3 µM]
C=CC(=O)OCC(Br)CBr (centres undefined)	0.738%
O=C1CCC(C2CCCCC2)CC1	0.494%
COc1ccc(C(=O)N2CCN(CC(=O)N3CCOCC3)CC2)cc1	1.58% [at 30.3 µM]
COCCC(=O)OC	-21.2%
Cc1nc2ccc(Cl)cc2[nH]1	-8.03%
CC(C)(C)C(=O)C(=O)O	-4.51%
COc1cccc(O)c1O	1.46%
N=C1C=CC(=C(c2ccc(N)cc2)c2ccc(N)cc2)C=C1	-9.92%
O=C1c2ccccc2C(=O)C1c1ccc2ccccc2n1	5% [at 30.3 µM]
CN1CCN(C2=Nc3cc(F)ccc3Cc3ccccc32)CC1	18.4% [at 30.3 µM]
CC1=NN(c2ccc(C(=O)O)cc2)C(=O)C1	-1.05%
Oc1ccc(Oc2ccccc2)cc1	-6.66%
CC(C)(O)CCCC1=CCC(C=O)CC1 (centres undefined)	8.33%
NS(=O)(=O)Cc1noc2ccccc12	-2.56% [at 30.3 µM]
COc1ccc(C(=O)c2ccc(OC)cc2O)c(O)c1	-10.3%
Fc1ccc([C@@H]2CCNC[C@H]2COc2ccc3c(c2)OCO3)cc1	14.8% [at 30.3 µM]

Compound	activity change, negative = cytotoxicity
CCOC(=O)O[C@H](C)OC(=O)c1ccc2c(c1)cc(C(=O)NC1CCN(C(C)C)CC1)n2Cc1cc(-c2ccc(Cl)s2)on1	-8.09%
CC1=C(/C=C/C(C)=C\C=C\C(C)=C\C(=O)O)C(C)(C)CCC1	0.71%
Cc1cccc(N(C)C(=S)Oc2ccc3c(c2)CCC3)c1	-5.89% [at 30.3 µM]
CCCC(=O)OCCC(C)C	-0.695%
COc1ccccc1NC(=O)c1cc2ccccc2cc1O	-16.2%
O=C(CCBr)N1CCN(C(=O)CCBr)CC1	-3.94% [at 30.3 µM]
CN(C)CCC=C1c2ccccc2C=Cc2ccccc21	11.4% [at 30.3 µM]
O=C(O)c1cccc(Oc2ccccc2)c1	0.11%
COc1ccc([C@@H]2Sc3ccccc3NC(=O)[C@@H]2O)cc1	17% [at 30.3 µM]
Oc1ccc(C2CNCCc3c2cc(O)c(O)c3Cl)cc1 (centres undefined)	-3.88% [at 30.3 µM]
CC(c1cc(C(C)(C)C)cc(C(C)(C)C)c1O)c1cc(C(C)(C)C)cc(C(C)(C)C)c1O	7.86%
Nc1ccc(S(=O)(=O)NCc2ccccc2)cc1	3.35% [at 30.3 µM]
Nc1[nH]c(=O)ncc1F	-15.3% [at 30.3 µM]
O=Cc1ccccc1[N+](=O)[O-]	0.676%
CCC1CCC(CCC(=O)O)C1 (centres undefined)	-6.02%
CCCCCCCCCCCCCCCCCC(=O)OCCCCCCCCCCCCCC(C)C	2.78%
CCCCCCCCCCCCCCCCCl	0.42% [at 13.5 µM]
CCCOC(=O)c1ccc(O)cc1	-7.6%
CC1COc2c(N3CCN(C)CC3)c(F)cc3c(=O)c(C(=O)O)cn1c23 (centres undefined)	20.3% [at 30.3 µM]
CCCCS	0.459%

Assay: p53 small molecule agonists, cell-based qHTS assay: qHTS cell viability counter screen (AID 1963581); note: nearly all actives have a fitted effect of over 45% in size; note: potency is the fitted concentration of half-maximal effect
Conditions: p53RE-bla HCT-116 viability, ATP luminescence, 16 h; series mostly up to 66 µM; activity change, negative = cytotoxicity: at the top concentration
In short: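 Cells: HCT-116 with p53 response element-driven beta-lactamase. Treatment: 16 h, 37 C, compounds in DMSO. Read: CellTiter-Glo luminescence after 30 min RT.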

Compound	activity change, negative = cytotoxicity	Potency
O=C1CCC(C2CCCCC2)CC1	-2.35%	–
COc1ccc(C(=O)N2CCN(CC(=O)N3CCOCC3)CC2)cc1	23% [at 30.3 µM]	–
Cc1nc2ccc(Cl)cc2[nH]1	2.84%	–
CC(C)(C)C(=O)C(=O)O	6.68%	–
O=C1c2ccccc2C(=O)C1c1ccc2ccccc2n1	-6.91% [at 30.3 µM]	–
Oc1ccc(Oc2ccccc2)cc1	3.7%	–
COc1ccc(C(=O)c2ccc(OC)cc2O)c(O)c1	25.1%	–
Fc1ccc([C@@H]2CCNC[C@H]2COc2ccc3c(c2)OCO3)cc1	-2.05% [at 30.3 µM]	–
CCOC(=O)O[C@H](C)OC(=O)c1ccc2c(c1)cc(C(=O)NC1CCN(C(C)C)CC1)n2Cc1cc(-c2ccc(Cl)s2)on1	–	38.1 µM (active)
CC1=C(/C=C/C(C)=C\C=C\C(C)=C\C(=O)O)C(C)(C)CCC1	19.8%	–
Cc1cccc(N(C)C(=S)Oc2ccc3c(c2)CCC3)c1	-2.64% [at 30.3 µM]	–
CCCC(=O)OCCC(C)C	-6.94%	–
COc1ccccc1NC(=O)c1cc2ccccc2cc1O	-15.1%	–
O=C(CCBr)N1CCN(C(=O)CCBr)CC1	-9.62% [at 30.3 µM]	–
CN(C)CCC=C1c2ccccc2C=Cc2ccccc21	-11% [at 30.3 µM]	–
Nc1ccc(S(=O)(=O)NCc2ccccc2)cc1	2.83% [at 30.3 µM]	–
Nc1[nH]c(=O)ncc1F	0.577% [at 30.3 µM]	–
O=Cc1ccccc1[N+](=O)[O-]	12.9%	–
CCC1CCC(CCC(=O)O)C1 (centres undefined)	11.2%	–
CCCCCCCCCCCCCCCCCl	-1.41% [at 13.5 µM]	–
CC1COc2c(N3CCN(C)CC3)c(F)cc3c(=O)c(C(=O)O)cn1c23 (centres undefined)	22.9% [at 30.3 µM]	–
CCCCS	0.0245%	–

Assay: p53 small molecule agonists, cell-based qHTS assay (AID 1963582; active = well fitted activation curve with a large enough effect in the signal ratio in the repeat runs, not every such curve was filed as active; the % refers to the signal ratio)
Conditions: HCT-116 p53RE-bla reporter, beta-lactamase FRET ratio, 16 h; series mostly up to 66 µM; activation: at the top concentration
In short: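 Quantitative HTS in p53RE-bla cells: after a 5 h settling period, compounds delivered in DMSO were left on cells for 16 h at 37 C, and reporter induction was measured as fluorescence following 2 h substrate loading.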

Compound	activation
CCCC1CCC(=O)O1 (centres undefined)	0.622%
CCN(CC)c1ccc2c(-c3ccc(S(=O)(=O)O)cc3S(=O)(=O)[O-])c3ccc(=[N+](CC)CC)cc-3oc2c1	-3.68%
N[C@@H](Cc1cc(I)c(O)c(I)c1)C(=O)O	4.53% [at 30.3 µM]
C=CC(=O)OCC(Br)CBr (centres undefined)	-3.75%
COc1ccc(C(=O)N2CCN(CC(=O)N3CCOCC3)CC2)cc1	0.985% [at 30.3 µM]
COCCC(=O)OC	1.03%
COc1cccc(O)c1O	8.81%
CN1CCN(C2=Nc3cc(F)ccc3Cc3ccccc32)CC1	-3% [at 30.3 µM]
CC1=NN(c2ccc(C(=O)O)cc2)C(=O)C1	-0.382%
CC(C)(O)CCCC1=CCC(C=O)CC1 (centres undefined)	-0.641%
NS(=O)(=O)Cc1noc2ccccc12	1.07% [at 30.3 µM]
O=C(O)c1cccc(Oc2ccccc2)c1	-3.87%
COc1ccc([C@@H]2Sc3ccccc3NC(=O)[C@@H]2O)cc1	1.19% [at 30.3 µM]
Oc1ccc(C2CNCCc3c2cc(O)c(O)c3Cl)cc1 (centres undefined)	-3.34% [at 30.3 µM]
Nc1[nH]c(=O)ncc1F	0.293% [at 30.3 µM]
CCCCCCCCCCCCCCCCCC(=O)OCCCCCCCCCCCCCC(C)C	0.165%
CC1COc2c(N3CCN(C)CC3)c(F)cc3c(=O)c(C(=O)O)cn1c23 (centres undefined)	1.38% [at 30.3 µM]
